The source of these data is the antibiotic and cytotoxicity screens of Wong et al. (2023).

The whole screen tested about 39,000 compounds, of which about 3,300 (8.5%) were called active. Shown is part of a subset that was picked to be rich in actives.

The assay deals with HepG2. Nature of the assay: cytotoxicity call (relative viability < 0.9). The conditions noted are these: 10 µM.
`COc1ccc(NC(=O)Nc2ccc3c(c2)C(=O)N([C@@H](C)CO)C[C@@H](C)[C@H](CN(C)S(=O)(=O)c2ccc(C)cc2)OCCCC[C@H](C)O3)cc1`: the cytotoxicity call is “inactive”.

For the molecule `C[C@H]1CN([C@@H](C)CO)C(=O)c2cccc(NC(=O)Nc3ccc4c(c3)OCO4)c2O[C@H]1CN(C)Cc1ccc(C(F)(F)F)cc1`, the cytotoxicity call is “inactive”.

Turning to `COCCNC(=O)C[C@@H]1C[C@@H]2c3cc(NS(C)(=O)=O)ccc3O[C@@H]2[C@@H](CO)O1`, the cytotoxicity call was “inactive”.

Consider `Cc1ccc(S[C@]2(C(=O)NCCCN(C)C)CC(=O)N(C3Cc4ccccc4C3)[C@@H]2c2ccc(CO)cc2I)cc1`, for which the cytotoxicity call is “inactive”.

As to `C[C@H]1CN([C@@H](C)CO)C(=O)Cc2cc(NC(=O)Nc3ccc(C(F)(F)F)cc3)ccc2O[C@H]1CN(C)S(C)(=O)=O`, the cytotoxicity call was “inactive”.

As to `COc1ccc(NC(=O)Nc2ccc3c(c2)C(=O)N([C@@H](C)CO)C[C@@H](C)[C@@H](CN(C)CC2CCCCC2)OCCCC[C@H](C)O3)cc1`, the cytotoxicity call is “inactive”.

In the case of `C[C@H]1CN([C@@H](C)CO)C(=O)c2cccc(NC(=O)Nc3ccc4c(c3)OCO4)c2O[C@@H]1CN(C)Cc1ccc(C(F)(F)F)cc1`, the cytotoxicity call is “inactive”.

On to `C[C@H](CO)N1C[C@H](C)[C@@H](CN(C)Cc2ccc(C(F)(F)F)cc2)OCCCC[C@H](C)Oc2ccc(NC(=O)NC3CCCCC3)cc2C1=O`, for which the cytotoxicity call is “active”.

For the molecule `Nc1ncnc2c1ncn2[C@@H]1O[C@H](CO)[C@@H](O)[C@@H]1O`, the cytotoxicity call is “inactive”.

For `Cc1c(NC(=O)c2cc3c(s2)CCCC3)cccc1-c1cn(C)c(=O)c(Nc2ccc([C@H]3C(=O)N(C)CCN3C)cc2)n1`, the cytotoxicity call is “inactive”.

Consider `COc1ccc(NC(=O)Nc2cccc3c2O[C@H](CN(C)S(C)(=O)=O)[C@@H](C)CN([C@H](C)CO)C3=O)cc1`, for which the cytotoxicity call was “inactive”.

In the case of `Cc1noc(C)c1NC(=O)N(C)C[C@@H]1OCCCC[C@H](C)Oc2ccc(NS(=O)(=O)c3ccccc3)cc2C(=O)N([C@H](C)CO)C[C@@H]1C`, the cytotoxicity call was “inactive”.

In the case of `C=C(C)C(=O)N1CCC=CC1=O`, the cytotoxicity call is “inactive”.

For `C[C@H]1CN([C@@H](C)CO)C(=O)c2cccc(NS(=O)(=O)c3ccc(F)cc3)c2O[C@H]1CN(C)S(C)(=O)=O`, the cytotoxicity call is “inactive”.

Take `O=C1CCNCCN1`: the cytotoxicity call is “inactive”.

Consider `C[C@@H]1CCCCO[C@@H](CN(C)C(=O)Nc2cccc3ccccc23)[C@@H](C)CN([C@H](C)CO)C(=O)c2cc(NS(=O)(=O)c3cccs3)ccc2O1`, for which the cytotoxicity call is “inactive”.

With `COc1ccc(S(=O)(=O)Nc2ccc3c(c2)C(=O)N([C@H](C)CO)C[C@@H](C)[C@H](CN(C)C(=O)Nc2ccc(C(F)(F)F)cc2)OCCCC[C@H](C)O3)cc1`, the cytotoxicity call was “inactive”.

On to `C[C@@H]1CN([C@H](C)CO)C(=O)c2cc(C#Cc3ccncc3)cnc2O[C@H]1CN(C)S(=O)(=O)c1ccccc1F`, for which the cytotoxicity call was “inactive”.

Regarding `COc1ccc(CN(C)C[C@H]2OCCCC[C@@H](C)Oc3ccc(NS(=O)(=O)c4ccc(OC)cc4)cc3C(=O)N([C@@H](C)CO)C[C@@H]2C)cc1`, the cytotoxicity call is “inactive”.

For `Cc1ccc(S(=O)(=O)N(C)C[C@@H]2Oc3ccc(NC(=O)Nc4ccc(C(F)(F)F)cc4)cc3C(=O)N([C@@H](C)CO)C[C@@H]2C)cc1`, the cytotoxicity call was “inactive”.

Regarding `C[C@H]1CN([C@@H](C)CO)S(=O)(=O)c2ccc(C#Cc3ccccc3)cc2O[C@@H]1CN(C)S(C)(=O)=O`, the cytotoxicity call was “inactive”.

For the molecule `Cc1noc(C)c1NC(=O)Nc1ccc2c(c1)C(=O)N([C@H](C)CO)C[C@@H](C)[C@H](CN(C)Cc1ccc(Cl)c(Cl)c1)OCCCC[C@H](C)O2`, the cytotoxicity call is “inactive”.

In the case of `COc1ccc(S(=O)(=O)Nc2ccc3c(c2)C(=O)N([C@@H](C)CO)C[C@@H](C)[C@@H](CN(C)C(=O)Nc2ccc4c(c2)OCO4)OCCCC[C@H](C)O3)cc1`, the cytotoxicity call is “inactive”.

Turning to `O=C(NCCC1=CCCCC1)c1sc2ccccc2c1Cl`, the cytotoxicity call was “inactive”.

Take `CC(C)(C)[S@@](=O)N1Cc2cc(C(=O)NCc3ccc4c(c3)OCO4)nc(-c3cccc(-c4ccncc4)c3)c2[C@H]1CCO`: the cytotoxicity call was “inactive”.

For the molecule `O=C(C1=C[C@@H](c2ccc(Br)cc2)C[C@@H](OCc2ccc(CO)cc2)O1)N1CCN(Cc2ccccc2)CC1`, the cytotoxicity call is “inactive”.

For the molecule `NCc1cccc2c1OCCCO2`, the cytotoxicity call is “inactive”.

Take `Cc1cccc(S(=O)(=O)N2C[C@H](O)COC[C@@H]3O[C@@H](CC(=O)NCc4ccncn4)CC[C@H]32)c1`: the cytotoxicity call is “inactive”.

Consider `C[C@@H]1CN([C@@H](C)CO)C(=O)c2cc(NC(=O)Nc3ccc(F)cc3)ccc2O[C@@H](C)CCCCO[C@H]1CN(C)Cc1ccc2c(c1)OCO2`, for which the cytotoxicity call was “active”.

Take `O=C(Nc1ccc(-c2nc3cc(NC(=O)c4ccccc4Cl)ccc3o2)cc1)c1ccccc1Cl`: the cytotoxicity call was “active”.

Consider `C[C@H]1CCCCO[C@H](CN(C)Cc2ccc(C(=O)O)cc2)[C@@H](C)CN([C@@H](C)CO)C(=O)c2cc(NS(=O)(=O)c3ccccc3)ccc2O1`, for which the cytotoxicity call is “inactive”.

Turning to `COc1ccc(S(=O)(=O)Nc2ccc3c(c2)CC(=O)N([C@H](C)CO)C[C@H](C)[C@H](CN(C)S(=O)(=O)c2cn(C)cn2)O3)cc1`, the cytotoxicity call is “inactive”.

As to `C[C@@H]1CN([C@@H](C)CO)S(=O)(=O)c2ccc(C#CC3CC3)cc2O[C@H]1CN(C)Cc1ccc(F)cc1`, the cytotoxicity call is “inactive”.

With `Cc1ccc(S(=O)(=O)Nc2ccc3c(c2)CC(=O)N([C@H](C)CO)C[C@H](C)[C@@H](CN(C)S(=O)(=O)c2ccccc2)O3)cc1`, the cytotoxicity call was “inactive”.

As to `CCCSc1ccc2nc(NC(=O)OC)[nH]c2c1`, the cytotoxicity call is “active”.

`COc1ccc(S(=O)(=O)Nc2ccc3c(c2)C(=O)N([C@H](C)CO)C[C@H](C)[C@@H](CN(C)Cc2ccc4c(c2)OCO4)OCCCC[C@@H](C)O3)cc1`: the cytotoxicity call is “inactive”.

With `CCO[C@@H]1OC(C(=O)N2CCN(Cc3ccccc3)CC2)=C[C@H](c2cn(C(C)=O)c3ccccc23)[C@H]1CCCOC(=O)NCCCCCC(=O)NO`, the cytotoxicity call is “inactive”.

Consider `O=C(Nc1ccccc1)c1ccccc1`, for which the cytotoxicity call was “inactive”.

For `C[C@@H]1CCCCO[C@@H](CN(C)CC2CCCCC2)[C@H](C)CN([C@H](C)CO)C(=O)c2cc(NS(=O)(=O)c3ccccc3)ccc2O1`, the cytotoxicity call was “inactive”.

As for `C[C@@H]1CN([C@H](C)CO)C(=O)Cc2cc(NC(=O)Nc3ccc(F)cc3)ccc2O[C@H]1CN(C)C(=O)Nc1ccc(C(F)(F)F)cc1`, the cytotoxicity call is “inactive”.

For `Cc1ccc(S(=O)(=O)N(C)C[C@H]2Oc3c(NC(=O)Nc4ccc(C(F)(F)F)cc4)cccc3C(=O)N([C@@H](C)CO)C[C@H]2C)cc1`, the cytotoxicity call was “active”.

Turning to `O=C(C[C@@H]1CC[C@H](NS(=O)(=O)c2ccc(F)cc2)[C@H](CO)O1)N1CCC(Cc2ccccc2)CC1`, the cytotoxicity call was “inactive”.

`Cc1noc(C)c1NC(=O)Nc1cccc2c1O[C@@H](CN(C)S(=O)(=O)c1cn(C)cn1)[C@@H](C)CN([C@@H](C)CO)C2=O`: the cytotoxicity call is “inactive”.

For `O=C(N[C@@H](c1ccccc1)c1ccc2ccccc2n1)C1CCN(CCOc2ccc(Cl)cc2Cl)CC1`, the cytotoxicity call is “inactive”.

As to `C[C@@H]1CN([C@@H](C)CO)C(=O)c2cc(NC(=O)Nc3ccc(F)cc3)ccc2O[C@@H](C)CCCCO[C@@H]1CN(C)S(=O)(=O)c1ccc(F)cc1`, the cytotoxicity call is “inactive”.

`Clc1ccc2nc(Cl)cc(-c3ccccc3)c2c1`: the cytotoxicity call is “inactive”.

Regarding `C[C@H](CO)N1C[C@H](C)[C@H](CN(C)Cc2ccc(Oc3ccccc3)cc2)Oc2c(NS(=O)(=O)c3cccs3)cccc2C1=O`, the cytotoxicity call was “inactive”.

Regarding `C[C@H](CO)N1C[C@H](C)[C@H](CN(C)Cc2ccncc2)Oc2ccc(NC(=O)Nc3ccc(C(F)(F)F)cc3)cc2CC1=O`, the cytotoxicity call is “active”.

Turning to `CO[C@@H](CN(C)S(=O)(=O)c1cn(C)cn1)[C@@H](C)CN(C(=O)Nc1ccc(C(F)(F)F)cc1)[C@@H](C)CO`, the cytotoxicity call is “inactive”.

With `CC(C)(C)OC(=O)Nc1cccc([C@@H]2CC(=O)N(C(=O)OCc3ccccc3)[C@@H]2C(=O)Nc2cccc3cccnc23)c1`, the cytotoxicity call is “inactive”.

For the molecule `C[C@@H]1CCCCO[C@H](CN(C)Cc2ccc3c(c2)OCO3)[C@H](C)CN([C@H](C)CO)C(=O)c2cc(NS(=O)(=O)c3ccccc3)ccc2O1`, the cytotoxicity call is “inactive”.

For the molecule `O=C(CN1CCOCC1)N[C@H]1CC[C@@H](CCNC(=O)C2CCC2)O[C@@H]1CO`, the cytotoxicity call was “inactive”.

`COCC#Cc1cnc2c(c1)C(=O)N([C@H](C)CO)C[C@H](C)[C@@H](CN(C)S(=O)(=O)c1cccc(OC)c1)O2`: the cytotoxicity call was “inactive”.

Turning to `Cc1ccc(S(=O)(=O)Nc2ccc3c(c2)C(=O)N([C@H](C)CO)C[C@@H](C)[C@@H](CN(C)Cc2ccc(C(F)(F)F)cc2)OCCCC[C@@H](C)O3)cc1`, the cytotoxicity call is “inactive”.

For the molecule `COc1cccc(NC(=O)N(C)C[C@@H]2Oc3ncc(C#Cc4ccncc4)cc3C(=O)N([C@@H](C)CO)C[C@@H]2C)c1`, the cytotoxicity call is “inactive”.

Turning to `COC(=O)C1=C(C)NC(C)=C(C(=O)OC)C1`, the cytotoxicity call is “inactive”.

For `C[C@H]1CN([C@@H](C)CO)C(=O)c2c(c3ccccc3n2C)-c2ccccc2CO[C@@H]1CN(C)S(=O)(=O)c1ccc(Cl)cc1`, the cytotoxicity call is “active”.

In the case of `C[C@H]1CN([C@@H](C)CO)C(=O)c2cc(NC(=O)Nc3ccc(C(F)(F)F)cc3)ccc2O[C@H]1CN(C)C(=O)Nc1ccc(F)cc1`, the cytotoxicity call is “inactive”.

Turning to `Cc1ccc(S(=O)(=O)Nc2ccc3c(c2)CC(=O)N([C@@H](C)CO)C[C@@H](C)[C@@H](CN(C)Cc2ccc(Cl)c(Cl)c2)O3)cc1`, the cytotoxicity call was “active”.

Take `CCc1nc2ccc(C(=O)Nc3cc(-c4ccccc4)ccc3OC)cn2c1N(C)C(=O)Cc1ccccc1`: the cytotoxicity call is “inactive”.

On to `COc1cc2nc(N(C)CCCNC(=O)C3CCCO3)nc(N)c2cc1OC.Cl` (stereo not drawn), for which the cytotoxicity call is “inactive”.

`C[C@@H]1CN([C@@H](C)CO)C(=O)c2cc(NC(=O)Cc3cn(C)c4ccccc34)ccc2O[C@H]1CN(C)CC1CCCCC1`: the cytotoxicity call is “inactive”.

On to `Cc1ccc(Nc2nnc(-c3ccccc3)c3ccccc23)cc1`, for which the cytotoxicity call is “active”.
